Test results published in PubChem BioAssay.

What follows are compounds tested on Human papillomavirus type 1a E7 protein (residues 1-88) (assay: HPV1a E7 small-molecule binders, primary screen, biochemical, small-molecule microarray, residues 1-88, 635 nm (AID 1129)). Conditions: small-molecule microarray binding, fluorescence 635 nm; higher = more signal.

Compound	composite z-score
COC(=O)C[C@H]1O[C@@H](CCc2ccccc2)[C@@H](C)[C@@H]1[Si](C)(C)c1ccc(OC)cc1	-1.35
CC(=CC1CCCCC1)[C@@H](NC(=O)c1cccnc1)c1ccc(-c2ccccc2)cc1	0.242
[N-]=[N+]=Nc1ccccc1C[C@]1(C(=O)NCC(O)CO)N=C(c2ccc(OCCCO)cc2)O[C@H]1c1ccccc1 (stereo partly drawn)	1.03
COCC(=C=CC[C@H](O)c1cccc(OCCO)c1)CCO	0.0665
COC(=O)[C@H](Cc1ccccc1)N[C@H](/C=C/C1CC1)[C@@H](O)Cc1ccccc1	-0.688
C=CCOC(=O)[C@H]1[C@@H]2C(=O)O[C@@H](c3ccccc3)[C@@H](c3ccccc3)N2[C@@H](c2ccc(OCCOC(=O)[C@@H]3C[C@@H]4C(=O)N5CCC[C@H]5C(=O)N4[C@@H]3c3cccc(OCCO)c3)cc2)[C@]12C(=O)Nc1ccc(I)cc12	1.2
COCC(=C=CC[C@@H](O)c1ccc(OCCO)cc1)C[C@@H](O)c1ccccn1	-0.14
COc1ccc([Si](C)(C)[C@@H]2[C@@H](CCO)O[C@]3(C(=O)N(Cc4cccc(N5CCOC5=O)c4)c4ccccc43)[C@H]2C)cc1	0.981
[N-]=[N+]=Nc1ccccc1[C@H]1OC(c2ccc(OCCCO)cc2)=N[C@@]1(Cc1ccccc1)C(=O)N1CCOCC1	1.21
CN1C(=O)C2C=CC(C(O)C=Cc3ccc([N+](=O)[O-])cc3)N(Nc3ccccc3)C2C1=O (stereo not drawn)	1.24
C#CCOc1ccc(C[C@@H](C(=O)OC)N(CC#C)[C@@H](/C=C/C2CC2)[C@H](O)Cc2ccccc2)cc1	-0.438
O=C(NCc1ccccc1)[C@@H]1c2ccccc2C(=O)N(C2Cc3ccccc3C2)[C@H]1c1ccc(CO)cc1	1.17
COC(=O)c1c2oc(c1C(=O)OC)C(=O)NC1(CCCCC1)c1cn(nn1)C[C@H](Cc1ccccc1)NC(=O)N[C@H](CO)CC2	0.494
CCCCCCc1nc(-c2ccc(-c3ccc(Cl)c(Cl)c3)o2)cc2c1[Si](C(C)C)(C(C)C)O[C@H]2c1ccccc1	-0.73
COCCOC(=O)N1C(=O)[C@@]2(c3cc(C#CC4(O)CCCCCC4)ccc31)[C@H](C(=O)Nc1nc3ccccc3s1)[C@H]1C(=O)O[C@H](c3ccccc3)[C@H](c3ccccc3)N1[C@@H]2c1ccc(OCCO)cc1	1.16
COC(=O)[C@@]1(Cc2ccc(OC)cc2)[C@H]2c3cc(C(=O)N4CCCC4)n(CCCNc4ncc(C(F)(F)F)cc4Cl)c3C[C@H]2CN1C(=O)c1ccccc1	1.14
COC(=O)[C@@]1(Cc2ccc(OC)cc2)[C@H]2c3cc(C(=O)N4CCCC4)n(CCc4ccc(O)c(O)c4)c3C[C@H]2CN1C(=O)c1ccccc1	1.17
Cc1c(NC(=O)/C(C#N)=C/c2cccc([N+](=O)[O-])c2)c(=O)n(-c2ccccc2)n1C	1.02
C[N+](C)(C)CCCC[C@@H]1NC(=O)[C@@H]2C[C@H](C(=O)NCCCCCCNC(=O)CS)[C@H](c3ccc(O)cc3)N2C1=O	-0.982
COC(=O)[C@@]1(Cc2ccccc2)[C@H]2c3cc(C(=O)N4CCCC4)n(Cc4ccc(O)c(OC)c4)c3C[C@H]2CN1C(=O)c1ccccc1	1.27
O=C1O[C@@H](c2ccccc2)[C@@H](c2ccccc2)N2[C@@H](c3ccccc3OCCO)[C@]3(C(=O)Nc4ccccc43)[C@@H](C(=O)O)[C@H]12	0.718
CCCNC(=O)[C@@H]1c2ccccc2C(=O)N(Cc2ccccc2OC)[C@H]1c1ccc(CO)cc1	1.22
CC[C@@H]1C=C(C(=O)O)[C@H](c2ccc(C)cc2)N1S(=O)(=O)c1ccc(C)cc1	1.23
O=C1O[C@H](c2ccccc2)[C@H](c2ccccc2)N2[C@H]1[C@@H](C(=O)NC[C@H](O)c1ccccc1)[C@]1(C(=O)Nc3ccccc31)[C@H]2c1ccc(O)cc1	0.973
Cc1ccc(S[C@]2(C(=O)NCC(C)C)CC(=O)N(Cc3cc(C(F)(F)F)cc(C(F)(F)F)c3)[C@@H]2c2ccc(CO)cc2)cc1	-0.8
COCCOC(=O)N1C(=O)[C@@]2(c3cc(C#CC4=CCCCC4)ccc31)[C@H](c1ccc(OCCO)cc1)N1[C@H](c3ccccc3)[C@H](c3ccccc3)OC(=O)[C@H]1[C@@H]2C(=O)N1CCc2cc(OC)c(OC)cc2C1	1.19
COc1ccccc1CN1C(=O)c2ccccc2[C@@H](C(=O)NCc2ccccc2)[C@@H]1c1ccc(CO)cc1	0.464
COCCOC(=O)N1C(=O)[C@@]2(c3ccccc31)[C@H](C(N)=O)[C@H]1C(=O)O[C@H](c3ccccc3)[C@H](c3ccccc3)N1[C@@H]2c1ccc(O)cc1	1.04
